# Results published in PubChem BioAssay.
# Several values for one entry are separate records, joined by “and”; a condition that tells them apart may be missing. Equal values may be shown once. Activity calls are given as the source filed them. Rule as the data show it: active = inhibition above about 80%; inactive = the rest.
# Assay: drug combination toxicity in non-malignant astrocytes – cell-based, BGB or cisplatin IC20 combos, cytotoxicity control for chromothriptic childhood tumor combination screen (AID 1671460);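 also: cells exposed to compounds for 96 hours before viability readout; 0% = vehicle and 100% = killing control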
# Conditions: Human astrocytes, viability inhibition, drug combinations; measured here: combo with BGB IC20; at 0.5 µM; stronger effect = higher value
row,SMILES,inhibition
1,O=c1[nH]cc(F)c(=O)[nH]1,2.98%
2,CCCCCCNC(=O)n1cc(F)c(=O)[nH]c1=O,-8.62% and 3.35%
3,Cn1cnc([N+](=O)[O-])c1Sc1ncnc2nc[nH]c12,5.14% and 24.1%
4,CCn1cc(C(=O)O)c(=O)c2cc(F)c(N3CCN(C)CC3)cc21,1.4% and 4.59%

# Same assay, conditions: Human astrocytes, viability inhibition, drug combinations; measured here: combo with cisplatin IC20; at 0.5 µM; stronger effect = higher value
row,SMILES,inhibition
1,O=c1[nH]cc(F)c(=O)[nH]1,-4.03%
2,CCCCCCNC(=O)n1cc(F)c(=O)[nH]c1=O,18.1% and 20.7%
3,Cn1cnc([N+](=O)[O-])c1Sc1ncnc2nc[nH]c12,-7.22% and 6.12%
4,CCn1cc(C(=O)O)c(=O)c2cc(F)c(N3CCN(C)CC3)cc21,-18.3% and 1.72%

# Assay: BT084 cell growth, single and combined drugs, ICGC_MB145, cisplatin and BGB IC40 combos (AID 1671461);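 also: cells exposed to drugs for 96 hours; 0% = vehicle DMSO and 100% = high DMSO full killing control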
# Conditions: BT084 medulloblastoma cells, drug combinations, at 0.5 µM, stronger effect = higher value
row,SMILES,inhibition
1,O=c1[nH]cc(F)c(=O)[nH]1,-4.41% (inactive)
2,CCCCCCNC(=O)n1cc(F)c(=O)[nH]c1=O,-1.98% (inactive) and -19.4% (inactive)
3,Cn1cnc([N+](=O)[O-])c1Sc1ncnc2nc[nH]c12,-16.8% (inactive) and 4.68% (inactive)
4,CCn1cc(C(=O)O)c(=O)c2cc(F)c(N3CCN(C)CC3)cc21,-1.86% (inactive) and 3.84% (inactive)

# Same assay, conditions: BT084 medulloblastoma cells, drug combinations, cisplatin combination, at 0.5 µM, stronger effect = higher value
row,SMILES,inhibition
1,O=c1[nH]cc(F)c(=O)[nH]1,-0.838%
2,CCCCCCNC(=O)n1cc(F)c(=O)[nH]c1=O,-28.3% and -28.4%
3,Cn1cnc([N+](=O)[O-])c1Sc1ncnc2nc[nH]c12,-15.8% and -6.89%
4,CCn1cc(C(=O)O)c(=O)c2cc(F)c(N3CCN(C)CC3)cc21,-11.9% and -2.51%

# Same assay, conditions: BT084 medulloblastoma cells, drug combinations, cisplatin combination, at 5 µM, stronger effect = higher value
row,SMILES,inhibition
1,O=c1[nH]cc(F)c(=O)[nH]1,-20.1%
2,CCCCCCNC(=O)n1cc(F)c(=O)[nH]c1=O,-14.4% and -69.9%
3,Cn1cnc([N+](=O)[O-])c1Sc1ncnc2nc[nH]c12,-45.6% and -9.16%
4,CCn1cc(C(=O)O)c(=O)c2cc(F)c(N3CCN(C)CC3)cc21,-69% and 6.95%

# Same assay, conditions: BT084 medulloblastoma cells, drug combinations, measured here: BGB IC40 combination 0.05 uM, at 0.05 µM, stronger effect = higher value
row,SMILES,inhibition
1,O=c1[nH]cc(F)c(=O)[nH]1,2.5%
2,CCCCCCNC(=O)n1cc(F)c(=O)[nH]c1=O,-34% and -12%
3,Cn1cnc([N+](=O)[O-])c1Sc1ncnc2nc[nH]c12,2.92% and 62.8%
4,CCn1cc(C(=O)O)c(=O)c2cc(F)c(N3CCN(C)CC3)cc21,-0.823% and 30.3%

# Same assay, conditions: BT084 medulloblastoma cells, drug combinations, single agent, at 5 µM, stronger effect = higher value
row,SMILES,inhibition
1,O=c1[nH]cc(F)c(=O)[nH]1,-0.674%
2,CCCCCCNC(=O)n1cc(F)c(=O)[nH]c1=O,6.42% and -7.55%
3,Cn1cnc([N+](=O)[O-])c1Sc1ncnc2nc[nH]c12,-13.5% and -5.72%
4,CCn1cc(C(=O)O)c(=O)c2cc(F)c(N3CCN(C)CC3)cc21,-6.24% and -12.7%

# Assay: RCMB18 cell growth, single agent and combined, cisplatin and BGB IC40 combos (AID 1671462);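 also: cells exposed to compound for four days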
# Conditions: RCMB18 medulloblastoma cells, at 0.5 µM, stronger effect = higher value
row,SMILES,inhibition
1,O=c1[nH]cc(F)c(=O)[nH]1,3% (inactive)
2,CCCCCCNC(=O)n1cc(F)c(=O)[nH]c1=O,-8.71% (inactive) and -17.6% (inactive)
3,Cn1cnc([N+](=O)[O-])c1Sc1ncnc2nc[nH]c12,-11.9% (inactive) and -11.3% (inactive)
4,CCn1cc(C(=O)O)c(=O)c2cc(F)c(N3CCN(C)CC3)cc21,-15.3% (inactive) and 13.4% (inactive)

# Same assay, conditions: RCMB18 medulloblastoma cells, cisplatin combo, at 5 µM, stronger effect = higher value
row,SMILES,inhibition
1,O=c1[nH]cc(F)c(=O)[nH]1,11.8%
2,CCCCCCNC(=O)n1cc(F)c(=O)[nH]c1=O,-32.4% and 29.2%
3,Cn1cnc([N+](=O)[O-])c1Sc1ncnc2nc[nH]c12,4.98% and -8.51%
4,CCn1cc(C(=O)O)c(=O)c2cc(F)c(N3CCN(C)CC3)cc21,-13.1% and 21.2%

# Same assay, conditions: RCMB18 medulloblastoma cells, measured here: BGB IC40 combination, at 0.05 µM, stronger effect = higher value
row,SMILES,inhibition
1,O=c1[nH]cc(F)c(=O)[nH]1,-17.4%
2,CCCCCCNC(=O)n1cc(F)c(=O)[nH]c1=O,-13.3% and -15%
3,Cn1cnc([N+](=O)[O-])c1Sc1ncnc2nc[nH]c12,-6.18% and -2.54%
4,CCn1cc(C(=O)O)c(=O)c2cc(F)c(N3CCN(C)CC3)cc21,11.2% and 6.78%

# Same assay, conditions: RCMB18 medulloblastoma cells, measured here: combination with cisplatin, at 0.5 µM, stronger effect = higher value
row,SMILES,inhibition
1,O=c1[nH]cc(F)c(=O)[nH]1,13.9%
2,CCCCCCNC(=O)n1cc(F)c(=O)[nH]c1=O,-7.21% and -15.6%
3,Cn1cnc([N+](=O)[O-])c1Sc1ncnc2nc[nH]c12,-8.48% and -16.8%
4,CCn1cc(C(=O)O)c(=O)c2cc(F)c(N3CCN(C)CC3)cc21,-34.9% and 34.7%

# Same assay, conditions: RCMB18 medulloblastoma cells, single agent, at 5 µM, stronger effect = higher value
row,SMILES,inhibition
1,O=c1[nH]cc(F)c(=O)[nH]1,7.41%
2,CCCCCCNC(=O)n1cc(F)c(=O)[nH]c1=O,54.2% and -12.5%
3,Cn1cnc([N+](=O)[O-])c1Sc1ncnc2nc[nH]c12,-19.3% and -29.9%
4,CCn1cc(C(=O)O)c(=O)c2cc(F)c(N3CCN(C)CC3)cc21,-30.4% and 4.8%

# Assay: CRL1545 cell growth, single agent and combined, cisplatin and BGB IC20 combos (AID 1671464);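 also: cells exposed to compound for 96 hours before readout; 0% = vehicle DMSO and 100% = high DMSO killing control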
# Conditions: CRL1545 osteosarcoma cells, at 0.5 µM, stronger effect = higher value
row,SMILES,inhibition
1,O=c1[nH]cc(F)c(=O)[nH]1,-41.5% (inactive)
2,CCCCCCNC(=O)n1cc(F)c(=O)[nH]c1=O,-38.9% (inactive) and -6.62% (inactive)
3,Cn1cnc([N+](=O)[O-])c1Sc1ncnc2nc[nH]c12,-10.1% (inactive) and 15.6% (inactive)
4,CCn1cc(C(=O)O)c(=O)c2cc(F)c(N3CCN(C)CC3)cc21,-40.9% (inactive) and -9.39% (inactive)

# Same assay, conditions: CRL1545 osteosarcoma cells, measured here: with BGB IC20 combination, at 0.5 µM, stronger effect = higher value
row,SMILES,inhibition
1,O=c1[nH]cc(F)c(=O)[nH]1,-0.875%
2,CCCCCCNC(=O)n1cc(F)c(=O)[nH]c1=O,-31.2% and -14.7%
3,Cn1cnc([N+](=O)[O-])c1Sc1ncnc2nc[nH]c12,23.3% and -13%
4,CCn1cc(C(=O)O)c(=O)c2cc(F)c(N3CCN(C)CC3)cc21,-21.3% and -8%

# Same assay, conditions: CRL1545 osteosarcoma cells, measured here: with cisplatin IC20 combination, at 0.5 µM, stronger effect = higher value
row,SMILES,inhibition
1,O=c1[nH]cc(F)c(=O)[nH]1,-61.8%
2,CCCCCCNC(=O)n1cc(F)c(=O)[nH]c1=O,-45.1% and -2.6%
3,Cn1cnc([N+](=O)[O-])c1Sc1ncnc2nc[nH]c12,-26.8% and 29.9%
4,CCn1cc(C(=O)O)c(=O)c2cc(F)c(N3CCN(C)CC3)cc21,-50.7% and -12.6%
